Screening results as filed in PubChem.
TRPV1 PAM = enhances activation of the human vanilloid receptor TRPV1. 320,000 compounds, 0.02% hits. Q8NER1. potentiation, % at 8.33 µM. AID 540277. TRPV1-expressing cells, Fluo-8 calcium influx, capsaicin EC20 potentiation; in the data active = potentiation above about 80%; inconclusive = between about 30% and that limit; note: 0% is about no effect
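Cells expressing TRPV1 were dye-loaded with Fluo-8 and read kinetically: 10 s baseline, 3 min after compound (agonist portion), then 2 min after EC20 capsaicin (allosteric enhancer portion). Calcium-bound dye fluorescence at 480/520 nm.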
MBNL1 CUG block = inhibitors of human MBNL1 binding to CUG repeat RNA | AID 2675 | Potency, µM (titrated, usually from 57.5 µM), for the others: at the highest dose activity change, negative = inhibition, usual class: inhibitors | Q9NR56 | TR-FRET MBNL1-His/biotin-(CUG)12 binding, 665/545 ratio | 280,000 compounds, 0.036% hits; active = well fitted inhibition curve with a large enough effect in the signal ratio, with a control signal flat, not every such curve was filed as active; inconclusive = small, poorly fitted or top-dose-only effect, or effect the other way, or a change in a side signal; inactive = no such curve, though single readings can be large or run the other way; the % refers to the signal ratio; note: potency is the fitted concentration of half-maximal effect; % is set by controls: 0 for no effect and ±100 for the full control effect
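His-tagged MBNL1 binding to biotinylated (CUG)12 RNA was measured by TR-FRET using terbium anti-His antibody (0.055 ng/ul final) and streptavidin-XL665 (5 nM final). Compounds were titrated 92 nM to 58 uM; 60 min at room temperature.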
KCNH2 3.1 block = inhibitors of human KCNH2 3.1 potassium channel isoform | U2OS KCNH2 3.1, thallium flux FluxOr; active compounds read low | activity change, % (tested at about 1.8 µM) | 340,000 compounds, 0.95% hits | AID 720553;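 active = maximum activity change below -70%; inconclusive = maximum activity change from -70% to -50%; inactive = maximum activity change above -50%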;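 note: thallium influx rate constant from kinetic fluorescence after stimulation buffer; % is set by controls: 0 for no effect and ±100 for the full control effect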
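Virally transduced U2OS (3.1 isoform, 4 h infection in dark at RT) → overnight 37 C → FluxOr + Red40 in HBSS/HEPES, 45 min → stimulation buffer, 2 min kinetic read → rate constant vs DMSO controls.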
hERG WT inh = inhibitors of human wildtype KCNH2 potassium channel | Q12809 | U2OS, BacMam KCNH2, thallium flux FluxOr; active compounds read low | activity change, % at 1.84 µM | 340,000 compounds, 0.37% hits | AID 720551;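 active = maximum activity change below -70%; inconclusive = maximum activity change between -70% and -50%; inactive = maximum activity change above -50%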; note: % is set by controls: 0 for no effect and ±100 for the full control effect
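U2OS cells were transduced with wild-type KCNH2 virus (2.03 x 10^8 / mL) for 4 h at room temperature, then cultured overnight at 37 C. Thallium flux was read with FluxOr dye. Rate constants were normalized to DMSO controls.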
TRPV1 agonist = agonists of human vanilloid receptor 1 (TRPV1); activation, % at 8.33 µM; 320,000 compounds, 0.19% hits; TRPV1-expressing cells, Fluo-8 calcium influx, agonist mode; Q8NER1; AID 540275; in the data active = activation above about 80%; inconclusive = between about 30% and that limit; note: 0% is about no effect
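TRPV1-expressing cells were cultured overnight at 35.5C and loaded with Fluo-8 calcium dye for 40 to 90 min at room temperature. After a 10 s baseline, compound was added and calcium influx was read kinetically for 3 min (ex 480/em 520 nm).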
Starred values were filed as active, the others as inactive; ? = inconclusive; . = no result given. Rows were chosen to be rich in hits. Some 1.3% of all compounds tested hit in one or more screens of this group.

SMILES	TRPV1 PAM	MBNL1 CUG block	KCNH2 3.1 block	hERG WT inh	TRPV1 agonist
Cn1nc(C(=O)NCCOc2ccccc2)c2ccccc2c1=O	21.1	-15.0%	-119.2*	4.9	-0.1
CCC(C)c1ccc(NC(=O)NCCN2CCCCC2)cc1 (configuration not stated)	-0.7	4.0%	-93.7*	9.2	-5.8
COc1ccc(C(=O)NCC(=O)N/N=C/c2cccc(OC(=O)c3ccco3)c2)cc1OC	-10.1	.	-3.1	-74.6*	8.0
CN(C)CCCN(C(=O)CCc1ccccc1)c1nc2ccc(Br)cc2s1	-18.8	-3.6%	-87.0*	-35.7	-0.1
O=C(COc1ccccc1F)N1N=C(c2cccs2)CC1c1ccco1 (configuration not stated)	-2.9	.	-3.8	0.3	0.2
COc1ccc(NC(=O)Nc2ccc3c(c2)C(=O)N([C@H](C)CO)C[C@H](C)[C@@H](CN(C)S(=O)(=O)c2ccccc2)O3)cc1	.	.	-96.6*	8.1	.
COc1ccc(-c2nc3cc(C)ccn3c2NCC2CCCO2)cc1OC (configuration not stated)	.	.	4.0	-14.0	.
C[N+](C)(C)C[C@H](O)CC(=O)[O-]	8.7	.	9.7	3.1	1.5
CCN(CC)c1ccc(N=Nc2nn(C)c(C)c2[N+](=O)[O-])cc1	-2.0	.	3.4	-124.9*	3.5
COc1ccc(CCN(C)CC(O)COC(c2ccc(F)cc2)c2ccc(F)cc2)cc1OC (configuration not stated)	-3.8	-2.2%	-112.1*	-144.0*	3.1
Cc1ccc(NC(=O)COC(=O)C2CC(=O)N(Cc3ccccc3)C2)cc1S(=O)(=O)N(C)C (configuration not stated)	-1.7	-4.1%	5.9	3.7	5.6
C=C(C)C(=O)Nc1cccc(C2=NOC3(C2)C[C@@H](C(N)=O)N(C(=O)c2cc([N+](=O)[O-])cc([N+](=O)[O-])c2C)C3)c1 (some centres not stated)	-7.8	?	1.7	4.6	-2.6
Cc1ccc(N(CC(O)CN2CCCCC2)S(=O)(=O)c2ccccc2)cc1 (configuration not stated)	6.8	-4.1%	?	25.3	-2.4
CC(C)C(=O)Nc1nnc(SCC(=O)NC2CCCC2)s1	17.6	5.4%	-9.0	-4.1	0.0
Cc1ccccc1-n1nnnc1SCc1cc(=O)n2ccsc2n1	8.7	-2.0%	-7.4	8.3	0.7
Cc1cc(NC(=O)CSCC(=O)N(C)Cc2ccc(F)cc2)no1	1.0	-9.9%	0.4	-8.6	4.1
Cc1nc(SCC(=O)Nc2ccccc2Cl)oc1C	-1.0	-0.9%	0.8	-3.2	3.9
CC(=O)Nc1ccc(C(=O)N/C(=C\c2ccccc2)C(=O)Nc2cccc(C(=O)O)c2)cc1	20.4	.	4.7	-5.7	0.6
CCOc1ccc(NC(=O)CN2CCN(c3ccc(F)cc3)CC2)cc1	23.9	3.5%	31.6	0.9	12.3
CCC(C)n1c(S(=O)(=O)O)nc2ccccc21 (configuration not stated)	17.4	-0.3%	-12.2	-183.8*	-0.3
Cc1ccc(C(=O)Nc2ccc(SC(F)F)cc2)s1	-13.3	5.7%	-1.7	3.7	85.8*
C=CCN(c1ccc(C(=O)Nc2ccc3c(c2)n(C)c(=O)n3C)cc1)S(C)(=O)=O	1.7	-6.7%	4.2	-283.9*	0.9
COC(=O)c1ccc(CNC(=O)c2ccc(S(=O)(=O)N3CCCC(C)C3)cc2)cc1 (configuration not stated)	-1.1	.	8.9	9.3	2.9
CCCCOC(=O)Nc1ccc(C(C)C)cc1	-0.5	?	-11.2	-32.4	81.4*
CC1(C)NC(=O)N(CC(O)CNC23CC4CC(CC(C4)C2)C3)C1=O (configuration not stated)	2.5	2.8%	8.1	-99.9*	-0.8
SMILES	TRPV1 PAM	MBNL1 CUG block	KCNH2 3.1 block	hERG WT inh	TRPV1 agonist
CCn1cc(C(=O)NCC(OC)OC)c(=O)c2cc(S(=O)(=O)N3CCC(C)CC3)ccc21	8.1	-2.3%	-1.8	-15.9	6.4
O=C1C2C(C(=O)N1/N=C/c1ccc([N+](=O)[O-])o1)C1C=CC2C12CC2 (configuration not stated)	-3.0	?	0.2	4.5	4.7
O=C(NCCCn1ccnc1)/C(=C/c1ccc(F)cc1)NC(=O)c1ccccc1	4.1	-2.9%	-115.8*	-8.6	1.9
CC(=O)c1cccc(NC(=O)/C=C/c2ccc([N+](=O)[O-])s2)c1	-17.7	?	-8.3	-2.2	83.6*
Nc1ncc(CCN2CCOCC2)c(-c2ccc(F)cc2)n1	7.3	-5.8%	-11.2	-120.8*	-1.9
CCCCNc1c(-c2ccc(SC(C)CC)cc2)nc2ccccn12 (configuration not stated)	5.6	.	?	-16.4	?
CCCCNc1c(-c2ccc(-c3ccc(C(C)=O)cc3)c(OC)c2)nc2cc(C)ccn12	.	.	-71.2*	-15.3	.
O=C(Nc1ccccc1)c1cc(-c2ccccc2Cl)no1	-6.3	-6.2%	-12.5	16.1	84.9*
Cc1ccc(SCc2nc3ccccc3n2CC(=O)Nc2ccc(Cl)cc2)cc1	4.9	0.7%	-1.1	17.7	3.3
COc1ccccc1N1CCN(Cc2nc(N)nc(Nc3ccccc3)n2)CC1	-9.0	7.3%	?	46.1	11.7
Cc1noc(C)c1S(=O)(=O)N(C)C[C@H]1Oc2ccc(NC(=O)Cn3cnnn3)cc2C(=O)N([C@H](C)CO)C[C@@H]1C	.	.	-6.3	-5.4	.
c1cnc2nc3c4ccccc4c4ccccc4c3nc2c1	.	.	9.7	1.9	.
COc1ccc(CN(CC(=O)NCc2ccco2)C(=O)CNS(=O)(=O)c2ccc(C)cc2)cc1	3.4	-4.7%	-4.1	3.2	-0.3
C[C@@H]1CN([C@@H](C)CO)C(=O)c2cc(NC(=O)C3CC3)ccc2O[C@@H]1CN(C)C(=O)NC1CCCCC1	.	.	-100.1*	-2.7	.
O=C(CN1CCN(CC(=O)Nc2ccccc2Cl)CC1)Nc1ccc(F)c(F)c1	-6.4	-0.1%	-110.9*	?	14.7
CCOc1ccc(OCCC(=O)OCC(=O)NC2CCCC2)cc1	-15.7	.	-7.0	2.5	6.3
OCc1nc2ccccc2n1Cc1c(F)cccc1Cl	12.1	-12.9%	7.7	-5.6	2.3
CSc1nc2ccccc2n1Cc1c(Cl)cccc1Cl	1.2	-0.7%	-186.2*	-19.6	9.3
Cc1ccc(NS(=O)(=O)c2ccc(C)c(NC(=S)NCCN3CCOCC3)c2)c(C)c1	.	.	-36.2	3.6	.
O=C(N/N=C/c1cc([N+](=O)[O-])ccc1Cl)c1cnccn1	3.1	?	-188.4*	-144.0*	1.9
CCn1c(SCC(=O)Nc2nc(C)c(C)s2)nnc1-c1ccco1	20.1	4.1%	2.4	-9.5	0.9
OCC1(Cc2ccc(Cl)cc2)CCN(CCCc2ccccc2)CC1	-2.0	2.9%	-89.2*	?	2.2
C=CCn1c(CNS(=O)(=O)c2ccc(Br)cc2)n[nH]c1=S	-2.9	-1.6%	-7.3	5.5	-0.2
COc1ccc2[nH]c3c(c2c1)CCN1C(=O)N([C@@H](C)C(=O)NCc2ccc(C)cc2)C(=O)[C@]31C	11.5	-9.7%	4.0	-1.0	-2.8
